Source: PubChem
SUMO HTRF inh = blocks human SUMOylation mediated by UBC9; inhibition, % at 35 µM; AID 2006; HTRF SUMOylation assay, SAE1/SAE2 + UBC9, in vitro; P63279; 290,000 tested, 0.36% active; in the data active = inhibition above about 50%, passing the limit was not always enough
PERK inhibitor = blocks human PERK kinase; inhibition, % at 5.6 µM; Q9NZJ5; 220,000 tested, 0.17% active; CHO PERK-DD fusion, SEAP luminescence translation reporter;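 active = inhibition above the mean inhibition of all tested compounds plus 3 SD, set separately per screening campaign, cut at about 2.9% in these data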;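 also: PERK kinase domain activated by AP20187 dimerizer at 100 nM; 0% = DMSO with dimerizer and 100% = rapamycin at 8.4 µM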
DTT redox prof = compounds producing H2O2 with reducing agent – biochemical, NIH compound library profiling, artefact control for MLSCN library redox annotation, primary screen; 200,000 tested, 0.03% active; AID 878; DTT-dependent redox cycling H2O2, phenol red/HRP absorbance; 100% = 100 µM peroxide control, 0% = buffer; activation, % at 10 µM;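 active = activation of at least 50% relative to the plate's high and low controls in the primary single-dose screen; inactive = activation below 50%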;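 also: compound incubated with DTT at 0.8 mM final as the reducing agent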
p97 ATPase inh = inhibitors of human p97 ATPase; recombinant p97 ATPase, Kinase-Glo ATP luminescence, 3 h; inhibition, % at 8 µM; 220,000 tested, 0.42% active; AID 1481; in the data active = inhibition above about 15%;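 also: 0% = DMSO vehicle and 100% = wells lacking enzyme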
* = called active by the depositor; . = not tested or not shown. A selection: hits, their analogues and other compounds. The true share with any hit is near 0.69%.

SMILES | SUMO HTRF inh | PERK inhibitor | DTT redox prof | p97 ATPase inh
COc1ccccc1N(Cc1cc(=O)[nH]c2ccccc12)C(=O)c1cccc([N+](=O)[O-])c1 | 13.8 | -1.4 | . | 7.9
COc1cc2c(cc1/C=C/C(=O)O)OC(C)C2 (stereo not given) | 55.2* | -0.5 | -1.6 | 1.8
COCCNC(=O)CCC1CCN(Cc2ccc(-c3ccccc3)cc2)CC1 | 79.7* | . | . | .
COc1ccc(-n2nc(C(=O)NCC(=O)N(C)Cc3ccccc3)c3ccccc3c2=O)c(OC)c1 | 6.1 | . | . | .
O=C1NCC(COc2cccc3ccccc23)O1 (stereo not given) | 4.1 | 3.1* | -0.6 | 4.1
CCOC(=O)C1=C(Nc2ccc(OC)cc2)OCC1=O | 16.9 | 2.9* | . | -2.9
O=C1c2ccccc2C(=O)N1/N=C/c1ccc(O)c(O)c1O | 71.5* | -0.3 | . | 1.0
O=C(c1ccc(N2CCCCS2(=O)=O)cc1)N1CCN(c2ccc(N3CCOCC3)nn2)CC1 | 14.3 | 3.0* | 0.1 | 4.0
Cc1cc(C2=NNC(=NC3CC3)SC2)c(C)n1-c1ccccc1 | -9.9 | 0.4 | -0.2 | 1.6
CCOC(=O)C1=NN(c2ccccc2)C(=O)C1 | 2.3 | 2.9* | . | 7.1
O=C(CN1C(=O)S/C(=C\c2ccc(-c3cc(C(=O)O)ccc3Cl)o2)C1=O)Nc1ccc2c(c1)OCO2 | 83.9* | . | . | .
Cc1nc([N+](=O)[O-])cn1CCC#N | 9.7 | 3.6* | . | 6.3
CCCCC(=O)NC(c1ccc(Cl)cc1Cl)c1ccc2cccnc2c1O (stereo not given) | -46.4 | . | . | .
CC12CCC(=O)N1C(C(=O)Nc1nnc(SCc3ccc(F)cc3)s1)CS2 (stereo not given) | 9.7 | . | . | .
COc1ccc(-c2ncncc2-c2csc(C)n2)c(O)c1OC | 9.3 | 0.6 | 0.1 | 6.6
COc1cccc2cc(C(=O)NCc3ccco3)c(=O)oc12 | 30.6 | -0.1 | -0.6 | -7.3
O=C(O)CCCNc1cc(N2CCN(C(=O)c3ccco3)CC2)c2noc3c2c1C(=O)c1ccccc1-3 | -25.3 | . | . | .
Cc1cccc(C)c1OCC(=O)N/N=C/C=C/c1ccco1 | 55.4* | 0.6 | -0.3 | 1.7
Cc1cc(C)c(NC2=NS(=O)(=O)c3ccccc32)c(C)c1 | 9.4 | 3.6* | -0.1 | -5.0
O=C1CC(c2ccc(O)c(O)c2)Oc2c1ccc(O)c2O (stereo not given) | 72.6* | . | . | .
O=C(NC(=O)C(F)(F)F)Nc1ccc(S(=O)(=O)Nc2nccs2)cc1 | -2.8 | . | . | .
O=C(O)c1ccc(N/N=C/C(Br)=C/c2ccccc2)cc1 | 10.2 | 0.3 | . | 14.7*
COc1ccc(OCCN(C)Cc2c(O)ccc3ccccc23)cc1 | -3.3 | . | . | .
O=C(COC(=O)CCSc1ccccc1)NCc1ccccc1 | 4.1 | -0.6 | -1.8 | -5.1
CCSc1nnc(NC(=O)c2cc(-c3ccccc3O)n[nH]2)s1 | 19.1 | 3.8* | . | 8.8
SMILES | SUMO HTRF inh | PERK inhibitor | DTT redox prof | p97 ATPase inh
Cc1ccc(NC2=C(N3CCOCC3)C(=O)c3ccccc3C2=O)cc1 | 8.9 | 3.2* | 1.6 | 5.5
Cc1ccc(N/N=C2/CCCNC2=O)cc1 | 8.7 | 1.7 | 2.2 | 4.5
Cc1cccc(C(=O)NCc2nnc(SCC(=O)NC3CCCC3)n2C)c1 | 7.0 | . | . | .
CCCC(C(=O)NC1CCCC1)N(Cc1ccccc1)C(=O)c1snc(C(N)=O)c1N (stereo not given) | 24.5 | . | . | .
COc1ccc(S(=O)(=O)C(C#N)c2nc3ccccc3nc2N2CCCCC2)cc1 (stereo not given) | 92.1 | 1.5 | -0.6 | -0.9
NC(=S)N/N=C/c1ccc(/C=N/NC(N)=S)cc1 | 4.8 | 3.5* | . | 6.6
O=C(CSc1nc2ncccc2[nH]1)Nc1ccccc1-c1ccccc1 | -1.2 | . | . | .
O=C(CNC(=O)c1ccccc1Br)N/N=C/c1ccc(O)cc1 | -1.7 | 1.2 | -2.2 | 3.7
O=[N+]([O-])c1cn(Cc2ccc(Cl)cc2)cn1 | 19.9 | 0.4 | -3.8 | 3.3
COCCNC(=O)CCc1nnc(Cc2ccc(-c3ccccc3)cc2)o1 | 16.4 | 0.0 | -1.0 | -5.4
C[C@]12CS(=O)(=O)C[C@H]1SC(=S)N2c1ccccc1 | -1.9 | 4.7* | . | 2.0
CC(=O)Nc1ccc(NC(=O)C(C)n2nc([N+](=O)[O-])c(Br)c2C)cc1 (stereo not given) | 13.1 | -0.4 | -8.2 | 0.3
CC(C)C(=O)NC(c1ccc(Cl)cc1Cl)c1ccc2cccnc2c1O (stereo not given) | 76.6* | . | . | .
O=c1[nH]cc(N=Cc2cc([N+](=O)[O-])ccc2O)c(=O)[nH]1 | 15.8 | . | . | .
CCOc1nc2cnccc2n(CC(=O)Nc2ccccc2C(=O)OC)c1=O | 2.1 | . | . | .
Cn1c(-c2cccs2)nc2ccccc21 | 18.2 | 2.0 | -0.4 | 5.2
Cc1cc(=O)n(-c2ccc(O)cc2)[nH]1 | 12.1 | -0.3 | 0.2 | 21.0*
Cc1ccc(CN2CCC(Oc3cccc(C(=O)NCc4cccnc4)c3)CC2)o1 | -4.6 | . | . | .
O=C(Nc1ccc(N2CCOCC2)cc1)c1nc2ccccc2s1 | 30.6 | 0.5 | . | -1.1
C=CCCCCCCCCc1nc(SCC(=O)O)n[nH]1 | 20.7 | 3.0* | . | 3.3
CCCCNc1c2c3c(cccc3n(C)c1=O)C(=O)c1ccccc1-2 | 24.8 | -1.0 | 0.9 | -4.8
N#Cc1c(-c2cccc(Br)c2)cc(-c2ccco2)[nH]c1=O | 79.3* | 0.0 | 0.6 | 7.5
O=C1NC(=S)S/C1=C\c1ccc(SCc2ccco2)o1 | 62.8* | 0.7 | -0.1 | 52.5*
O=C(CC1C(=O)NCCN1Cc1ccccc1C(F)(F)F)NC1CCCCC1 (stereo not given) | 1.9 | . | . | .
Cc1cccc(C)c1NC(=O)CCCN1CC(C)OC(C)C1 (stereo not given) | 14.4 | 3.2* | 0.2 | 2.1
SMILES | SUMO HTRF inh | PERK inhibitor | DTT redox prof | p97 ATPase inh
Cc1[nH]n(-c2ccccc2)c(=O)c1C(C[N+](=O)[O-])c1ccc(Br)cc1 (stereo not given) | 50.5 | -0.5 | -0.2 | -2.3
O=C(O)C1=NN(c2ccccc2)C(=O)C1 | 14.7 | 0.9 | . | 6.3
Cc1cc(C)cc(NC(=O)/C(C#N)=C/c2cn(CC(=O)NCc3ccco3)c3ccccc23)c1 | 29.1 | 1.3 | 0.9 | 1.0
CCCn1cnc2c(=S)nc(N)[nH]c21 | 5.3 | 3.4* | . | 12.4
COc1ccc(/C=N/NC(=O)c2c(-c3ccccc3)noc2C)cc1[N+](=O)[O-] | 1.5 | . | . | .
CCOC(=O)Cn1nnnc1CN1CCN(c2ccc(OC)cc2)CC1 | 15.0 | 1.5 | 0.4 | -0.6
Nc1ncnc2c1ncn2[C@@H]1O[C@H](COP(=O)(O)O)[C@@H](O)[C@H]1O | 62.2* | . | . | .
CCN1C(=NCCOC)N[C@@H](c2cccs2)C(C(=O)OC)=C1C | -1.8 | . | . | .
O=C(O/N=C\c1ccc(N2CCCCC2)c([N+](=O)[O-])c1)c1ccc(Cl)cc1Cl | -7.9 | 3.0* | -3.0 | 3.5
CC(=O)Nc1ccc(-c2nc3ccc(NC(C)=O)cc3o2)cc1 | 50.6* | . | . | .
